Reference: PubChem BioAssay AID1839 (Johns Hopkins Ion Channel Center, 2009)
Among all 2,400 compounds or so, about 220 (9.2%) were called active. The sample as a whole holds a higher share of actives than the screen did. Unmarked numbers belong to inactive results.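 How the source made its calls: active means signal change above the mean of dofetilide-free buffer controls plus 3 SD, so a positive margin; inactive means the rest.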

Experiment: thallium signal changes without hERG – cell-based, CHO-K1 parental line, FluxOR thallium flux, counter-screen for hERG block protection project, confirmation (AID 1839);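 further: compounds applied alone with no dofetilide to cells lacking hERG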
Details: CHO-K1 parental cells, FluxOR thallium flux fluorescence; at 10 µM
COC(=O)Nc1c(-c2ccccc2)nc2ccccn12 showed a signal change vs control minus 3*SD hit threshold (margin above threshold, higher = more increase) of -32.5%. Compound CCC1CCc2c(sc(NC(=O)C3CC=CCC3C(=O)O)c2C#N)C1 (stereo not drawn) has a signal change vs control minus 3*SD hit threshold (margin above threshold, higher = more increase) of -5.5%. With O=C(NC(=S)NCc1ccc(-c2nc3ccccc3s2)cc1)c1ccco1 the signal change vs control minus 3*SD hit threshold (margin above threshold, higher = more increase) was -21.2%. With O=C(NC(=S)Nc1ccccc1)c1csnn1 the signal change vs control minus 3*SD hit threshold (margin above threshold, higher = more increase) was 50.8% (active). For Cc1c(-c2ccccc2)sc2nc[nH]c(=S)c12, the signal change vs control minus 3*SD hit threshold (margin above threshold, higher = more increase) was 6.1% (active). With CCN1C(=O)/C(=C/c2ccc(C)s2)NC1=S the signal change vs control minus 3*SD hit threshold (margin above threshold, higher = more increase) was 1.1% (active). Compound O=C(O)c1ccccc1P(=O)(c1ccccc1)c1ccccc1 has a signal change vs control minus 3*SD hit threshold (margin above threshold, higher = more increase) of -29.2%. With Oc1c(Br)cc(Br)cc1C=Nc1ccc2[nH]ncc2c1 the signal change vs control minus 3*SD hit threshold (margin above threshold, higher = more increase) was 11% (active). With O=C1N2CCSC2=NC1(NS(=O)(=O)c1ccccc1)C(F)(F)F (stereo not drawn) the signal change vs control minus 3*SD hit threshold (margin above threshold, higher = more increase) was -19%. Compound Cc1ccc(O)c(Sc2cc(C)ccc2O)c1 has a signal change vs control minus 3*SD hit threshold (margin above threshold, higher = more increase) of -41.7%. For O=C(O)Cc1cc(I)c(Oc2ccc(O)c(I)c2)c(I)c1, the signal change vs control minus 3*SD hit threshold (margin above threshold, higher = more increase) was 7.3% (active). With O=C(NC(=S)Nc1cccnc1)c1cc2ccccc2o1 the signal change vs control minus 3*SD hit threshold (margin above threshold, higher = more increase) was -7.1%. CC(=O)c1c(NC(=O)c2ccccc2)[nH]c(-c2ccccc2)nc1=S showed a signal change vs control minus 3*SD hit threshold (margin above threshold, higher = more increase) of -26.3%. In the case of O=C(NCC1CCCO1)c1ccc2c(=O)n(Cc3ccco3)c(SCC(=O)N3CCCC3)nc2c1 (stereo not drawn), the signal change vs control minus 3*SD hit threshold (margin above threshold, higher = more increase) is reported as -14.7%. COCCn1nnnc1C(c1ccc(C(F)(F)F)cc1)N1CCOCC1 (stereo not drawn) showed a signal change vs control minus 3*SD hit threshold (margin above threshold, higher = more increase) of -34%. Work on CCCCC(=O)Nc1ccc(NCc2ccc(C)s2)cc1 yielded a signal change vs control minus 3*SD hit threshold (margin above threshold, higher = more increase) of -5.7%. With O=C(O)c1cc(N/N=C/c2ccc(-c3ccccc3)cc2)ccc1Cl the signal change vs control minus 3*SD hit threshold (margin above threshold, higher = more increase) was -29.5%. With O=C(NC(=S)Nc1ccccc1Br)c1ccco1 the signal change vs control minus 3*SD hit threshold (margin above threshold, higher = more increase) was -14.3%. With CC(NC(=O)c1ccncc1)C(C)(C)C (stereo not drawn) the signal change vs control minus 3*SD hit threshold (margin above threshold, higher = more increase) was -25.4%. In the case of CCOC(=O)c1c(NC(=O)/C=C/c2ccco2)sc(C)c1C, the signal change vs control minus 3*SD hit threshold (margin above threshold, higher = more increase) is reported as -32.2%. In the case of O=c1c2cc(Br)ccc2nc(-c2ccc(Cl)cc2)n1O, the signal change vs control minus 3*SD hit threshold (margin above threshold, higher = more increase) is reported as 48.2% (active). Compound CCC(C)(C)C1CCc2c(sc(NC(=O)c3ccccc3C(=O)O)c2C#N)C1 (stereo not drawn) has a signal change vs control minus 3*SD hit threshold (margin above threshold, higher = more increase) of -7%. CCOC(=O)c1c(O)c2ccccc2n(C)c1=O showed a signal change vs control minus 3*SD hit threshold (margin above threshold, higher = more increase) of -25%. In the case of CSc1nc(-c2ccccc2)[nH]c(=S)c1C(C)=O, the signal change vs control minus 3*SD hit threshold (margin above threshold, higher = more increase) is reported as 34.8% (active). With Cc1ccc(-n2ncc3c2CCCC3NC(=O)c2csnn2)cc1C (stereo not drawn) the signal change vs control minus 3*SD hit threshold (margin above threshold, higher = more increase) was -37.5%. In the case of Fc1cccc2sc(Nc3nnc(-c4ccco4)o3)nc12, the signal change vs control minus 3*SD hit threshold (margin above threshold, higher = more increase) is reported as -13.8%. Work on CCc1ccc2nc(NC(=O)c3cc(C)on3)sc2c1 yielded a signal change vs control minus 3*SD hit threshold (margin above threshold, higher = more increase) of -21.2%. O=C1CC(O)(C(F)(F)F)Oc2c1ccc1ccccc21 (stereo not drawn) showed a signal change vs control minus 3*SD hit threshold (margin above threshold, higher = more increase) of -3%. Work on Cn1c(=O)c2sc3c(c2n(CC(=O)Nc2ccccc2)c1=O)COC(C)(C)C3 yielded a signal change vs control minus 3*SD hit threshold (margin above threshold, higher = more increase) of -33%. With CC(=O)Nc1ccc(NC(=O)CSc2ncc(C(=O)Nc3ccc(Cl)cc3)c(=O)n2C)cc1 the signal change vs control minus 3*SD hit threshold (margin above threshold, higher = more increase) was -22.1%. With CCOC(=O)N1CCN(C(=O)c2ccc(C)c(S(=O)(=O)Nc3ccccc3)c2)CC1 the signal change vs control minus 3*SD hit threshold (margin above threshold, higher = more increase) was -15%. Work on CC(C)Nc1nc(SCC(N)=O)nc(N2CCOCC2)n1 yielded a signal change vs control minus 3*SD hit threshold (margin above threshold, higher = more increase) of -27.8%. For CC1Cc2ccccc2N1C(=S)NC(=O)C1(C)CC1(Cl)Cl (stereo not drawn), the signal change vs control minus 3*SD hit threshold (margin above threshold, higher = more increase) was 11.2% (active). CCOc1cc(N2CCOCC2)c(OCC)cc1NC(=O)CCC1CCCC1 gave a signal change vs control minus 3*SD hit threshold (margin above threshold, higher = more increase) of -19.4%. In the case of NNC(=O)CNc1ccccc1Cl, the signal change vs control minus 3*SD hit threshold (margin above threshold, higher = more increase) is reported as -26%. CC/C(=N\NC(=O)c1nnn(-c2nonc2N)c1-c1cccs1)c1ccccc1 gave a signal change vs control minus 3*SD hit threshold (margin above threshold, higher = more increase) of -25.4%. Cn1cc([N+](=O)[O-])c(C(=O)N/N=C\c2c[nH]c3ccccc23)n1 gave a signal change vs control minus 3*SD hit threshold (margin above threshold, higher = more increase) of -27%. For CCn1ncc(Cl)c1C(=O)NC(=S)Nc1ccccc1Br, the signal change vs control minus 3*SD hit threshold (margin above threshold, higher = more increase) was -0.1%. In the case of COCCCn1c(=S)[nH]c2sc3c(c2c1=O)CCCC3, the signal change vs control minus 3*SD hit threshold (margin above threshold, higher = more increase) is reported as 2.5% (active). For S=c1nc(-c2ccccc2)[nH]n1-c1ccccc1, the signal change vs control minus 3*SD hit threshold (margin above threshold, higher = more increase) was 16.8% (active). With COc1ccc(S(=O)(=O)Nc2ccc(O)c3ccccc23)cc1 the signal change vs control minus 3*SD hit threshold (margin above threshold, higher = more increase) was -41.6%. In the case of COc1ccccc1C(=O)NNC(=O)C(=O)Nc1cccc(Cl)c1C, the signal change vs control minus 3*SD hit threshold (margin above threshold, higher = more increase) is reported as 55.6% (active). C=CCN(CC=C)C(=S)NC(=O)c1ccc(-c2ccccc2)cc1 showed a signal change vs control minus 3*SD hit threshold (margin above threshold, higher = more increase) of -9.3%. With COc1ccc(NC(=S)Nc2ccccn2)cc1 the signal change vs control minus 3*SD hit threshold (margin above threshold, higher = more increase) was -35.9%. In the case of C=CCn1c(SCC(N)=O)nc2scc(-c3ccc(C)o3)c2c1=O, the signal change vs control minus 3*SD hit threshold (margin above threshold, higher = more increase) is reported as -20.7%. With O=C(Nc1cccc(N=Cc2cc(Cl)cc(Br)c2O)c1)c1ccco1 the signal change vs control minus 3*SD hit threshold (margin above threshold, higher = more increase) was -5.5%. Compound COc1ccc(OC)c(NC(=S)NC(=O)c2ccc(Br)o2)c1 has a signal change vs control minus 3*SD hit threshold (margin above threshold, higher = more increase) of -21.4%. In the case of CCOC(=O)c1nc(C)n(-c2ccc(Cl)cc2)n1, the signal change vs control minus 3*SD hit threshold (margin above threshold, higher = more increase) is reported as -24.3%. In the case of Cc1ccc(CC23CN4CCN(CC(C4)C2O)C3)c(C)c1 (stereo not drawn), the signal change vs control minus 3*SD hit threshold (margin above threshold, higher = more increase) is reported as -14.8%. Compound Cc1ccc(-c2cc(-c3n[nH]c(=S)o3)c3ccccc3n2)cc1 has a signal change vs control minus 3*SD hit threshold (margin above threshold, higher = more increase) of -2.6%. Compound O=C(O)CN1C(=O)c2ccc(Oc3ccc4c(c3)C(=O)N(CC(=O)O)C4=O)cc2C1=O has a signal change vs control minus 3*SD hit threshold (margin above threshold, higher = more increase) of -18.4%. In the case of CCCOc1ccc(CN(CCC#N)C(=S)NC(=O)c2ccccc2)cc1, the signal change vs control minus 3*SD hit threshold (margin above threshold, higher = more increase) is reported as -20.4%. In the case of Cn1nc(C(F)(F)F)c(-c2ccc(Br)cc2)c1NC(=O)c1cccnc1, the signal change vs control minus 3*SD hit threshold (margin above threshold, higher = more increase) is reported as -37.7%.
